BCLXL inh: Bcl-xL (human) inhibition; Q07817; AID 2129; 320,000 compounds, 0.7% hits; GST-Bcl-xL / FITC-Bim BH3 peptide fluorescence polarization; inhibition, % at 10.9 µM;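 active = inhibition above the mean of all tested compounds plus 3 SD, cutoff set per campaign, cut at about 30% in these data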;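 note: 0% = DMSO wells and 100% = unlabeled Bim-BH3 peptide competitor; inhibitors lower millipolarization by displacing the labeled peptide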
Mcl1-Bid inh: disrupts binding of human Mcl-1 to Bid peptide; Q07820; TR-FRET Mcl-1/Bid-Dy647 peptide binding, 1536-well; inhibition, % at 21.7 µM; 220,000 compounds, 0.97% hits;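 active = compounds that cut the binding signal by more than half at the single screening dose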;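 note: His-tagged Mcl-1 with europium anti-His antibody binding Bid BH3 peptide; 0% = Mcl-1 plus peptide wells and 100% = peptide-only wells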
Target sequence (Q07820 whole entry, looked up): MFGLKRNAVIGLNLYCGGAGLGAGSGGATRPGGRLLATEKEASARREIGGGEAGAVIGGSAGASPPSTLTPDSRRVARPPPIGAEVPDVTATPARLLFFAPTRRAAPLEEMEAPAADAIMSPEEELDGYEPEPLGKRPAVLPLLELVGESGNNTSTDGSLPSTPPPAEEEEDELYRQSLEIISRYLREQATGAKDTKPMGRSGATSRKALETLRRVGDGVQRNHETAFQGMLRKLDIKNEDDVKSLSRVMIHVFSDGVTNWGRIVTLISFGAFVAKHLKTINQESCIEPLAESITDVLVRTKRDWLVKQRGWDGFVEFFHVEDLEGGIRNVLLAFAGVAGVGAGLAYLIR
Bim-Mcl-1: disrupts Bim peptide binding to human Mcl-1; Bead-based flow cytometry, Bim peptide-Mcl-1 binding; 190,000 compounds, 0.1% hits; inhibition, % at 10 µM; in the data active = inhibition above about 40%;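 note: 0% = no compound tracer wells and 100% = peptide blocker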
Mcl1-Noxa inh: Mcl-1/Noxa interaction inhibition; AID 1022; inhibition, % at 21.7 µM; 220,000 compounds, 1.5% hits; TR-FRET Mcl-1/Noxa peptide binding, 2 h; Q07820;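 active = compounds that cut the protein-peptide binding signal by more than 50% relative to plate controls in a single-dose test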;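 note: His-tagged Mcl-1 with rhodamine Noxa BH3 peptide and terbium anti-His antibody; 0% = Mcl-1 plus Noxa peptide wells and 100% = peptide-only wells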
GLD-1 RNA inh: GLD-1-TGE RNA interaction inhibition (C. elegans). inhibition, % at 5.96 µM. 320,000 compounds, 0.44% hits. AID 2280. purified GLD-1 + fluorescein TGE RNA, fluorescence polarization. Q17339;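 active = percent inhibition above a per-plate cutoff, the plate mean of test compounds plus 3 SD, cut at about 30% in these data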;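 note: 0% = DMSO wells with GLD-1 and probe and 100% = wells lacking GLD-1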
MCL1-BIM inh: MCL1-BIM-BH3 interaction inhibition (human); Q07820; GST-MCL1 / FITC-Bim-BH3 fluorescence polarization; inhibition, % at 10.9 µM; 320,000 compounds, 0.68% hits; AID 2057;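 active = inhibition above the mean inhibition of all tested compounds plus 3 SD, set per campaign, cut at about 40% in these data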;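 note: 0% = DMSO wells and 100% = unlabeled Bim-BH3 peptide control; higher means more loss of mP so more displacement of Bim peptide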
* = called active by the depositor; · = no result shown. A selection: hits, their analogues and other compounds. The true share with any hit is near 2.3%.

SMILES	BCLXL inh	Mcl1-Bid inh	Bim-Mcl-1	Mcl1-Noxa inh	GLD-1 RNA inh	MCL1-BIM inh
O=C1NC2=C(C(=O)CCC2)C(c2ccccc2[N+](=O)[O-])N1 (stereo not drawn)	50.9*	·	·	·	23.8	51.3*
COc1ccccc1CNC(=O)CC(NS(=O)(=O)c1ccc(C)cc1)c1ccco1 (stereo not drawn)	6.4	92.2*	0.0	18.7	5.7	6.7
CCOc1ccc(OCC(=O)Nc2ccc(S(=O)(=O)Nc3cc(C)nc(C)n3)cc2)cc1	2.5	2.1	-4.0	68.4*	1.0	1.6
COc1ccc(C2C=C(c3ccccc3)Nc3nc(CCCO)nn32)cc1 (stereo not drawn)	29.8	-20.6	-4.0	5.1	14.7	30.1
O=C(Nc1ccc(C2=NCCN2)cc1)c1ccc(C(=O)Nc2ccc(C3=NCCN3)cc2)c([N+](=O)[O-])c1	1.8	33.6	·	67.3*	8.2	14.1
CCCN(Cc1nnc(-c2ccccc2Cl)o1)C(=O)COc1ccc(Cl)cc1	-1.3	·	·	·	-3.3	-2.5
O=C(NNC(=O)c1sc2ccccc2c1Cl)Nc1ccc(Cl)cc1	-2.1	5.1	-1.0	22.1	3.0	2.0
N#CC(=C=[N-])C1=C(C#N)C(c2ccccc2F)C([n+]2ccccc2)C(O)(C2CC2)N1 (stereo not drawn)	11.4	-16.0	-3.0	-13.5	1.6	9.2
CCCCNc1cc(Cl)nc(N)n1	30.3*	-10.1	·	6.3	11.7	28.4
Nc1ccccc1C(=O)NC12CC3CC(CC(C3)C1)C2	-3.6	·	·	·	2.2	0.0
O=C(Nc1ccc(C2=NCCN2)cc1)c1ccc(Cl)c(C(=O)Nc2ccc(C3=NCCN3)cc2)c1	4.1	-0.5	·	57.2*	-4.1	-4.9
COc1cc(OC)c(NC(=O)CCCn2c(=O)oc3ccccc32)cc1Cl	-4.1	-31.9	0.0	-9.3	-5.0	-7.6
O=[N+]([O-])c1ccc2[nH]nc(-c3ccccc3)c2c1	0.9	0.4	44.0*	23.0	2.2	-1.3
S=c1[nH]nc(Cn2cnc3ccccc32)n1-c1ccccc1	-2.4	-31.3	-10.0	16.7	1.1	-2.3
Cc1ccc2nc(N3CC(=O)Nc4ccccc43)nc(-c3ccccc3)c2c1	2.6	96.8*	15.0	10.0	-3.9	-4.0
O=C(CS(=O)(=O)c1ccccc1)Nc1cccnc1	6.6	-7.4	3.0	-5.7	7.1	-0.1
COc1ccc(C(=O)NCCc2nnc3ccc(SCC(=O)N4CCCC4)nn23)cc1	0.1	·	·	·	-1.5	-2.7
NC(=S)N/N=C/c1coc2cc(Br)ccc2c1=O	0.5	-27.4	·	18.3	-2.5	-4.0
O=C(COc1cccc2cccnc12)N/N=C/c1ccccc1O	-17.4	-8.4	·	-3.1	5.1	-20.9
COc1ccc(CCNC(=O)[C@@H](NC(=O)c2ccccc2F)C(C)C)cc1OC	-15.2	-19.9	0.0	15.2	4.0	-12.5
COc1ccc(S(=O)(=O)N(CC(=O)NC2CC2)C2CCCCC2)cc1Cl	7.7	-0.7	-2.0	5.4	7.7	6.9
Cn1cc(C(=O)N/N=C/c2ccc([N+](=O)[O-])cc2)c2ccccc21	-6.9	38.1	·	75.4*	-2.1	0.1
CN(C)Cc1cc(C(C)(C)C)cc(C(C)(C)C)c1O	6.8	-59.6	·	-19.9	8.4	4.8
CN(C)c1ccc2nc3ccc(=[N+](C)C)cc-3sc2c1	4.6	-111.2	5.0	58.4*	8.4	18.2
O=C(NC1=NCCS1)c1cccc(S(=O)(=O)N2CCOCC2)c1	-11.2	·	·	·	1.4	-7.3
SMILES	BCLXL inh	Mcl1-Bid inh	Bim-Mcl-1	Mcl1-Noxa inh	GLD-1 RNA inh	MCL1-BIM inh
C=CCNc1cccc(Br)c1	-1.8	·	·	·	3.4	3.9
Cc1ccc([N+](=O)[O-])cc1N=Nc1c(-c2ccc([N+](=O)[O-])cc2)[nH]n(C(N)=S)c1=O	·	67.8*	0.0	110.9*	·	·
Brc1ccccc1Cn1cnc2ccccc21	76.1*	·	·	·	3.5	9.8
COc1nc(-c2ccccc2)cc(-c2ccc3c(c2)OCO3)c1C#N	5.1	55.7*	·	15.1	3.7	8.7
CCCOc1ccc(C(=O)Nc2ccc(N(C)C)cc2)cc1	-5.1	-27.4	4.0	81.3*	-3.8	7.3
Cc1ccccc1NC(=O)Cn1c(O)c(N=NC(=O)c2ccccc2O)c2ccccc21	6.6	66.0*	0.0	-10.9	5.9	30.8
